# Measured values from the supplement of paper PMC10037445.
# The full ranking holds about 2,900 compounds; the median of “NF-kB SEAP reporter activity, fold change vs agonist alone” is about 0.99, and the highest 2% start at about 2.6. What follows is part of a selection rich in the highest values, with near analogues and random picks from the rest.
# Legend:
# RAW-Dual [1] = assay: NF-kB SEAP reporter activity, fold change vs agonist alone; higher = enhanced NF-kB activity
# Outline: (§1)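 Supernatant from RAW-Dual macrophages was read after 20 hours for IRF by QuantiLuc luminescence and for NF-κB by QuantiBlue absorbance at 620 nm. The cells (50,000 cells/well in DMEM, 384-well plates, 37 °C, 5% CO2) had received 50 nL of library stock by pin tool and, 1 h later, a PRR agonist. Reporter activity is expressed relative to agonist-alone wells as fold change, and wells were flagged cytotoxic if IncuCyte confluency was under 70% of agonist controls in both mask sets.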
# RAW-Dual [2] = assay: NF-kB SEAP reporter activity, fold change vs agonist alone; cytotoxicity flag (confluency mask): cytotoxic (confluency <70% of control); higher = enhanced NF-kB activity
# Outline: as §1
# RAW-Dual [3] = assay: NF-kB SEAP reporter activity, fold change vs agonist alone; cytotoxicity flag (confluency mask): not cytotoxic; higher = enhanced NF-kB activity
# Outline: as §1
# [4] = library stock concentration (final ~1000-fold dilution): 10 mM, cytotoxicity flag (confluency mask): cytotoxic (confluency <70% of control), agonist: Imiquimod (TLR7) […]
# [5] = library stock concentration (final ~1000-fold dilution): 10 mM, cytotoxicity flag (confluency mask): cytotoxic (confluency <70% of control), agonist: MPLA (TLR4) […]
# [6] = agonist: ODN 1826 (TLR9) 0.5 ug/mL
# [7] = agonist: Pam2CSK4 (TLR2/6) 0.1 ug/mL
# [8] = agonist: Pam3CSK4 (TLR2/1) 0.1 ug/mL
# [9] = library stock concentration (final ~1000-fold dilution): 10 mM, cytotoxicity flag (confluency mask): not cytotoxic, agonist: Imiquimod (TLR7) […]
# [10] = library stock concentration (final ~1000-fold dilution): 10 mM, cytotoxicity flag (confluency mask): not cytotoxic, agonist: MPLA (TLR4) […]
structure (smiles),measurement,setting,value
CN(C)C(CCOc1cccc2ccccc12)c1ccccc1.Cl (stereo not drawn),NF-kB SEAP reporter activity,RAW-Dual [1]; [4],1.61
same,NF-kB SEAP reporter activity,RAW-Dual [1]; [5],0.958
CN(C)C(CCOc1cccc2ccccc12)c1ccccc1.Cl (stereo not drawn) (library stock concentration (final ~1000-fold dilution): 10 mM),NF-kB SEAP reporter activity,RAW-Dual [2]; agonist: LPS (TLR4) 0.1 ug/mL,1.05
same,NF-kB SEAP reporter activity,RAW-Dual [2]; [6],0.655
same,NF-kB SEAP reporter activity,RAW-Dual [2]; [7],0.546
same,NF-kB SEAP reporter activity,RAW-Dual [2]; [8],0.65
CCCSc1nc(NC2CC2c2ccc(F)c(F)c2)c2nnn(C3CC(OCCO)C(O)C3O)c2n1 (stereo not drawn),NF-kB SEAP reporter activity,RAW-Dual [1]; [4],1.05
same,NF-kB SEAP reporter activity,RAW-Dual [1]; [5],0.94
CCCSc1nc(NC2CC2c2ccc(F)c(F)c2)c2nnn(C3CC(OCCO)C(O)C3O)c2n1 (stereo not drawn) (library stock concentration (final ~1000-fold dilution): 10 mM),NF-kB SEAP reporter activity,RAW-Dual [2]; agonist: LPS (TLR4) 0.1 ug/mL,1.04
same,NF-kB SEAP reporter activity,RAW-Dual [2]; [6],0.615
same,NF-kB SEAP reporter activity,RAW-Dual [2]; [7],0.51
same,NF-kB SEAP reporter activity,RAW-Dual [2]; [8],0.332
Cl.Cl.O=C(O)c1ccc(CN2CCC(CNC3CC3c3ccccc3)CC2)cc1 (stereo not drawn),NF-kB SEAP reporter activity,RAW-Dual [1]; [9],1.01
same,NF-kB SEAP reporter activity,RAW-Dual [1]; [10],1.05
Cl.Cl.O=C(O)c1ccc(CN2CCC(CNC3CC3c3ccccc3)CC2)cc1 (stereo not drawn) (library stock concentration (final ~1000-fold dilution): 10 mM),NF-kB SEAP reporter activity,RAW-Dual [3]; agonist: LPS (TLR4) 0.1 ug/mL,1.01
same,NF-kB SEAP reporter activity,RAW-Dual [3]; [6],1.22
same,NF-kB SEAP reporter activity,RAW-Dual [3]; [7],0.875
same,NF-kB SEAP reporter activity,RAW-Dual [3]; [8],0.786
COc1cnc(NS(=O)(=O)c2ccc(N)cc2)nc1 (library stock concentration (final ~1000-fold dilution): 10 mM),NF-kB SEAP reporter activity,RAW-Dual [3]; agonist: LPS (TLR4) 0.1 ug/mL,1.22
same,NF-kB SEAP reporter activity,RAW-Dual [3]; [6],0.999
same,NF-kB SEAP reporter activity,RAW-Dual [3]; [7],1.13
same,NF-kB SEAP reporter activity,RAW-Dual [3]; [8],1.19
COc1ccc(S(=O)(=O)Nc2cccnc2Nc2ccc(O)cc2)cc1 (library stock concentration (final ~1000-fold dilution): 10 mM),NF-kB SEAP reporter activity,RAW-Dual [3]; agonist: LPS (TLR4) 0.1 ug/mL,4.93
same,NF-kB SEAP reporter activity,RAW-Dual [3]; [6],3.17
same,NF-kB SEAP reporter activity,RAW-Dual [3]; [7],1.86
same,NF-kB SEAP reporter activity,RAW-Dual [3]; [8],2.22
COc1cc(Nc2nc3ccccc3nc2NS(=O)(=O)c2ccc(NC(=O)c3ccc(C)c(OC)c3)cc2)cc(OC)c1 (library stock concentration (final ~1000-fold dilution): 10 mM),NF-kB SEAP reporter activity,RAW-Dual [3]; agonist: LPS (TLR4) 0.1 ug/mL,2.08
same,NF-kB SEAP reporter activity,RAW-Dual [3]; [6],1.04
same,NF-kB SEAP reporter activity,RAW-Dual [3]; [7],0.51
same,NF-kB SEAP reporter activity,RAW-Dual [3]; [8],0.561
COc1cc(Nc2nc3ccccc3nc2NS(=O)(=O)c2ccc(NC(=O)c3ccc(C)c(OC)c3)cc2)cc(OC)c1,NF-kB SEAP reporter activity,RAW-Dual [1]; [9],0.914
same,NF-kB SEAP reporter activity,RAW-Dual [1]; [10],0.963
COc1ccc(S(=O)(=O)Nc2cccnc2Nc2ccc(O)cc2)cc1,NF-kB SEAP reporter activity,RAW-Dual [1]; [9],2.48
same,NF-kB SEAP reporter activity,RAW-Dual [1]; [10],1.92
COc1cnc(NS(=O)(=O)c2ccc(N)cc2)nc1,NF-kB SEAP reporter activity,RAW-Dual [1]; [9],0.927
same,NF-kB SEAP reporter activity,RAW-Dual [1]; [10],1.02
CCC(C)n1cc(C)c2c(C(=O)NCc3c(C)cc(C)[nH]c3=O)cc(-c3ccc(N4CCNCC4)nc3)cc21 (stereo not drawn) (library stock concentration (final ~1000-fold dilution): 2 mM),NF-kB SEAP reporter activity,RAW-Dual [3]; agonist: LPS (TLR4) 0.1 ug/mL,1.17
same,NF-kB SEAP reporter activity,RAW-Dual [3]; [6],0.973
same,NF-kB SEAP reporter activity,RAW-Dual [3]; [7],0.979
same,NF-kB SEAP reporter activity,RAW-Dual [3]; [8],1.07
CCC(C)n1cc(C)c2c(C(=O)NCc3c(C)cc(C)[nH]c3=O)cc(-c3ccc(N4CCNCC4)nc3)cc21 (stereo not drawn),NF-kB SEAP reporter activity,"RAW-Dual [1]; library stock concentration (final ~1000-fold dilution): 2 mM, cytotoxicity flag (confluency mask): not cytotoxic, agonist: Imiquimod (TLR7) […]",0.954
same,NF-kB SEAP reporter activity,"RAW-Dual [1]; library stock concentration (final ~1000-fold dilution): 2 mM, cytotoxicity flag (confluency mask): not cytotoxic, agonist: MPLA (TLR4) […]",0.941
COc1ccc(-c2cc(=O)c3c(O)c(OC)c(O)c(OC)c3o2)cc1,NF-kB SEAP reporter activity,RAW-Dual [1]; [9],0.931
same,NF-kB SEAP reporter activity,RAW-Dual [1]; [10],1.09
COc1ccc(-c2cc(=O)c3c(O)c(OC)c(O)c(OC)c3o2)cc1 (library stock concentration (final ~1000-fold dilution): 10 mM),NF-kB SEAP reporter activity,RAW-Dual [3]; agonist: LPS (TLR4) 0.1 ug/mL,1.27
same,NF-kB SEAP reporter activity,RAW-Dual [3]; [6],0.993
same,NF-kB SEAP reporter activity,RAW-Dual [3]; [7],1.14
same,NF-kB SEAP reporter activity,RAW-Dual [3]; [8],1.05
